A number with no mark means an inactive call. How the calls were made is not given here.
What follows are binders tested against CD276, Q5ZPR3.
CD276, Q5ZPR3, sequence (Q5ZPR3 whole entry): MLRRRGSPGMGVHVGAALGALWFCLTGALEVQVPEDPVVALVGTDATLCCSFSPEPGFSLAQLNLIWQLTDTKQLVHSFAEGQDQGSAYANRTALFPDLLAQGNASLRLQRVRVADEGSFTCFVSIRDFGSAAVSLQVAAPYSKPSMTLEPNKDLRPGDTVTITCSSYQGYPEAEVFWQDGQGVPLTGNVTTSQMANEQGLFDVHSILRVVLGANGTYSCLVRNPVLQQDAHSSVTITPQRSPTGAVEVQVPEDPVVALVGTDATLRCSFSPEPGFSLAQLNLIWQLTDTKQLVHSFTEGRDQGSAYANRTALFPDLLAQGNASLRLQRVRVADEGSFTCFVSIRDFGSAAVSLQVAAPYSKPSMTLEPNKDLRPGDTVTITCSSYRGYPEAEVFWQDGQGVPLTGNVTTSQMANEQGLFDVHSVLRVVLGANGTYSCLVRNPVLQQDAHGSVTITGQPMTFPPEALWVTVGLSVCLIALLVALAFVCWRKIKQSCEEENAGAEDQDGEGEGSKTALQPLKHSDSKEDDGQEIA

Binder	binding in a display sort
design_487_778f5c6d-c470-43b8-8f82-464af6177e08_1381_dldesign_0_cycle1_af2pred (protein) MVEKAIEMVEKATKEAAARAPAKAEEIKKLGEKFKKEVEYLGKLNPESGLVMARGAVGALKDIADKEAKA	not found
design_487_778f5c6d-c470-43b8-8f82-464af6177e08_1416_dldesign_0_cycle1_af2pred (protein) DEEERKKKAAEIMKKQAEKLKALAAADPANALTYRAAAALFEAAAIETLKDPEKGLKVGEDAVGLMAQVPAVAPEAKAAYEKAKALL	not found
design_487_778f5c6d-c470-43b8-8f82-464af6177e08_1484_dldesign_0_cycle1_af2pred (protein) SRLEELRRRRDEYVAQLEVAIAELEELSKRAVTEEARRAAEEARALVEEGDKDPERGANIVGRALVQAQAALARARRLNEAA	not found
design_487_778f5c6d-c470-43b8-8f82-464af6177e08_1499_dldesign_0_cycle1_af2pred (protein) DEAELLEAINRAGRETRERLLALGESEAEATRAASAVQVVGYAALTGNAEAEAIGMASLATVGKGRPVAVAAAEEVADRIRAA	not found
design_487_778f5c6d-c470-43b8-8f82-464af6177e08_1544_dldesign_0_cycle1_af2pred (protein) AALQQANAALKAAQSLVDHVKKNPEFSPESIIKVADVAIELAKQAEEEAAKADPEVAKKAKEAKEEAEKIKKEAA	not found
design_487_778f5c6d-c470-43b8-8f82-464af6177e08_1639_dldesign_0_cycle1_af2pred (protein) GALAVQTARASAAQAVAAVAAAPAEEAPARVAAAEKLLAVLDGIAEAASPEAGAQIRAIVDAARAAIAATAAAKAAA	not found
design_487_778f5c6d-c470-43b8-8f82-464af6177e08_1892_dldesign_0_cycle1_af2pred (protein) AAQALLAQANAALGQLLDLAAEASASSPEEAARATAQMRETAAAAQAAAAAAAAQDPAIAPQAQAIAASAAALARNAEELVAAR	not found
design_487_778f5c6d-c470-43b8-8f82-464af6177e08_1924_dldesign_0_cycle1_af2pred (protein) MEKETEELLKKAKELIEKAKELAKEVLKKDPISGRGIQAAVKSAEELLKRGIEGEDSLRYAKQALELAKVALEMAKATLAA	not found
design_487_778f5c6d-c470-43b8-8f82-464af6177e08_1930_dldesign_0_cycle1_af2pred (protein) AQAAADAAEALSELAIKFSKLAKKISPEAAAYFARAAGYFLRASGILRAGGDAAAAAAALAKGLALFLLGLAILKKVLS	not found
design_487_778f5c6d-c470-43b8-8f82-464af6177e08_1978_dldesign_0_cycle1_af2pred (protein) AKEKAIEEITALRELAVKAAEEVGKEEEKEKIKELTEKAIEALDNPEESARLITKAAAIAVEVAPEKAAQIRRLASAAIQAALAT	not found
design_487_778f5c6d-c470-43b8-8f82-464af6177e08_2029_dldesign_0_cycle1_af2pred (protein) ATAAEIAARMGAAIKRNALANMDEIAAELADDPELAAKRLAAVVENARKMLEAAGLTPEEVAALVAELEARADELVEANRA	not found
design_487_778f5c6d-c470-43b8-8f82-464af6177e08_2068_dldesign_0_cycle1_af2pred (protein) AAAEAAAAAEAQEKAKEAAEKAVENIDDPELAEKYAEEAGKALLAGADLEEVLTYANSLNPEVARLIARAYARLGAAAVRA	not found
design_487_778f5c6d-c470-43b8-8f82-464af6177e08_2307_dldesign_0_cycle1_af2pred (protein) AAEAEEEAKKLAEEAAKLVAAVDPSIAEEVAKALELGNLAQVKTMLVLAQSAYESTDPAARALALANLRTVAAQAIARAA	not found
design_487_778f5c6d-c470-43b8-8f82-464af6177e08_2394_dldesign_0_cycle1_af2pred (protein) AAEEAERIIEGNRQLGLAIAEGSASKEEMKAKVDEAVEKARKAVEEDPEKGPEYALELFTKTNKEIMLQALAELT	not found
design_488_244881a1-ba0c-4c08-ad9c-1f64cf93580a_114_dldesign_0_cycle1_af2pred (protein) AAAALAGEVSAELVEIVGEAARVLGEAERLGDAEVVALAREARALANKALAALAAGDVEKAVEYAKKAREKLEEARRRLEEVKRR	not found
design_488_244881a1-ba0c-4c08-ad9c-1f64cf93580a_123_dldesign_0_cycle1_af2pred (protein) GGEEEGEELLERGREAAEEIARLPLSETERLARLTGEALEYAREAARVAGGEKAREILTAISRAHAASVA	not found
design_488_244881a1-ba0c-4c08-ad9c-1f64cf93580a_165_dldesign_0_cycle1_af2pred (protein) MTPADQLIELARAIVEQAKASDPETAAVNAAGAEAAAGALRNYAAANPETGPKAEAAAKEAEAAAKAIKAAVAAAK	not found
design_488_244881a1-ba0c-4c08-ad9c-1f64cf93580a_204_dldesign_0_cycle1_af2pred (protein) LAATRAAANAVLTRASKLNLQAVADPALAEVAALANQAIALALAGLADPATLAADTAAAAAVLDQAEALAKLVA	not found
design_488_244881a1-ba0c-4c08-ad9c-1f64cf93580a_236_dldesign_0_cycle1_af2pred (protein) PVERAIRLAEGAITFLEGLIVARKDGNAAGAAAYAQAAKTLLEELAKLLPGEIAKEATEAAKLAADPATAEKALALAKKILERIKKE	not found

Binder	binding in a display sort
design_488_244881a1-ba0c-4c08-ad9c-1f64cf93580a_302_dldesign_0_cycle1_af2pred (protein) MMAEYEARARELFEKAAASDPETARKIGEEMVKLAKEDVEFGNVAALVAAQVAAESGSPVLRQIQAAIARTVIEQLA	not found
design_488_244881a1-ba0c-4c08-ad9c-1f64cf93580a_362_dldesign_0_cycle1_af2pred (protein) AEEERRRAALAERARAVLQQAAAVGSQAAIADPSVSGTILDGLKEAYELLARGEVERALEVAEALLASAQATLAAL	not found
design_488_244881a1-ba0c-4c08-ad9c-1f64cf93580a_478_dldesign_0_cycle1_af2pred (protein) ITEAEAKELAEMVRTPETAPEAAARLEALGAASTPGQAAFFRAAAALARLAAEAPEEERPRYAEGVLKILQAAI	not found
design_488_244881a1-ba0c-4c08-ad9c-1f64cf93580a_492_dldesign_0_cycle1_af2pred (protein) ATALLRSALAQAKSAIIAMKQDPEQGAQLAEGAALTAKAAGDEETAKKLEEAAKLAKEGKAEEAIKLLEEAAKELAKAI	not found
design_488_244881a1-ba0c-4c08-ad9c-1f64cf93580a_578_dldesign_0_cycle1_af2pred (protein) GAAAAARRAAAFTLLEIARSLVAAGPQYAGSAIRTAAQALALVAPEYEEEVRAVGREEGAAAAVEYARELLA	not found
design_488_244881a1-ba0c-4c08-ad9c-1f64cf93580a_631_dldesign_0_cycle1_af2pred (protein) GLRESTEKVLEVAGQLAAQTAATSPELGPQAAAVAEAGRARAEALIAAGDYEGAFAAANEAAAQLSRLAVQAAQAAAAA	not found
design_488_244881a1-ba0c-4c08-ad9c-1f64cf93580a_642_dldesign_0_cycle1_af2pred (protein) AEAARKAALAVRTAAASFKAAADAGASAEAVKKLGEVMAQSVEAYDPEVGKEVKAKVEELAKLPDAKKAAAELAKFMEAKAKEVAAK	not found
design_488_244881a1-ba0c-4c08-ad9c-1f64cf93580a_688_dldesign_0_cycle1_af2pred (protein) DTARQALIASAQQARKQLEAAKALTPEEQARAAQAVLELARQLAESAEAAGDEEALALAREVAEAAEAAIKEAKAA	not found
design_488_244881a1-ba0c-4c08-ad9c-1f64cf93580a_765_dldesign_0_cycle1_af2pred (protein) AADVAQAKEYAKQAKEFAEQADPELAKEVGKEAEALVKEAEADPSKAAEYLNKVGQLYVQAAAAAMKKLA	not found
design_488_244881a1-ba0c-4c08-ad9c-1f64cf93580a_782_dldesign_0_cycle1_af2pred (protein) AAAQAARAYAVLKAHADAAAKRAAELAAEGAEGARAGAQLLAVVSDAAAGAAKAFPEYAAELNALAAAAAAAAAAAAAAAAAAEAAA	not found
design_488_244881a1-ba0c-4c08-ad9c-1f64cf93580a_858_dldesign_0_cycle1_af2pred (protein) DEEREKLLAEAEKYLAAAVAAAKAAGVQGGQVRAIANSLAIALRTGNTAGAATLLTSLVATAAKVGPEVLTHANKAKEKATQWIALA	not found
design_488_244881a1-ba0c-4c08-ad9c-1f64cf93580a_931_dldesign_0_cycle1_af2pred (protein) MKELEEAAKRALELAPPEHRPLMERLVAIARELAKIIGDEEAAAILGEGVLEGARDPERAVDITMAAQGAAIRLAHARQSA	not found
design_488_244881a1-ba0c-4c08-ad9c-1f64cf93580a_1058_dldesign_0_cycle1_af2pred (protein) MAEAQALLLETAKEAYEYAKEDPENAEYYLAAATHVLRALSALTTDPAKAIELLEKAIEEAKKTDPEKGEELIKKIEEAKKLVEAAA	not found
design_488_244881a1-ba0c-4c08-ad9c-1f64cf93580a_1131_dldesign_0_cycle1_af2pred (protein) DEASEKAEAAYNKAKALEAAGADPNDILAAYVDAMGYLSEAARAAREAGREEEAEKWQAKLKEAQKNATKAAKAAVAAARA	not found
design_488_244881a1-ba0c-4c08-ad9c-1f64cf93580a_1178_dldesign_0_cycle1_af2pred (protein) SDAEKAESALKFLNTLEEIGIIAKKEYGPEFAQNMINSIENSSKIFAAAVSPEYAKKILEKAKEAIEKIKAA	not found
design_488_244881a1-ba0c-4c08-ad9c-1f64cf93580a_1220_dldesign_0_cycle1_af2pred (protein) DETEKKREEAKKEAEKLIEELEKAGKEVAAVPAASNMALATAKQGKKQLKEAEKLSPEEALKVYEAVKKSAEVALEIARATKAALAA	not found
design_488_244881a1-ba0c-4c08-ad9c-1f64cf93580a_1252_dldesign_0_cycle1_af2pred (protein) DAARRQGAVAFMQQVLESAKNYPEAAPIAQAGLDRVAAAVAAGAPADEVVALARREAAAANKAMIAAAKA	not found
design_488_244881a1-ba0c-4c08-ad9c-1f64cf93580a_1373_dldesign_0_cycle1_af2pred (protein) MTAAQAAAAVASLAQSAVLAAKQDPALAKQAVEAAQSFAIWATTKLGDAALAEAAAKALKDAGKAAPAVAKQAEAAAKAVLDTAKKL	not found
design_488_244881a1-ba0c-4c08-ad9c-1f64cf93580a_1386_dldesign_0_cycle1_af2pred (protein) DQARKATEAAAKALLAQVERLSEEAVKAAKEDPAEAKRYLEAAEALRDVIAGLADEEIAKEYAAKAKEIIEKARKEVEAYLAAK	not found

— paper PMC13494018
